Assay results taken from PubChem BioAssay (NCATS).
Records with an inconclusive call do not appear. The source made the active and inactive calls. Calls come from the whole dose curve; as a rule, active = well fitted cell-killing curve with a large enough effect; inconclusive = small, poorly fitted or top-dose-only effect, or effect the other way; inactive = flat fitted curve, though single readings scatter.

Assays:
Test in all cases: Primary qHTS to identify gynecologic anti-cancer compounds using libraries of approved drugs and bioactive compounds (AID 1345084); note: nearly all actives have a fitted effect of over 55% in size
Settings in all cases: Gynecologic cancer cell panel viability, ATPlite luminescence, 48 h; series mostly up to 57.5 µM
[1] = system: PA-1
Outline: (§1)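 In this quantitative HTS, cell killing is estimated from loss of ATP-dependent luciferase light. Cells see five compound concentrations over a 48 h exposure.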

[2] = system: SKOV3
Outline: as §1

[3] = system: Tov-21-G
Outline: as §1

[4] = system: Tov112D
Outline: as §1

Measured: Potency

CC1=CC(=O)CC(C)(C)C1/C=C/C(C)OC1OC(COC2OCC(O)C(O)C2O)C(O)C(O)C1O (centres undefined)
inactive: [1] | [2] | [3] | [4]

COc1cc(O)cc(C)c1C(=O)O[C@H]1[C@@H](O)[C@@H](n2ccc(=O)[nH]c2=O)O[C@@H]1CO
inactive: [1] | [2] | [3] | [4]

O=C(O)C1(c2ccc(-c3ccc(Cl)c(Cl)c3)c(F)c2)CC1
inactive: [1] | [2] | [3] | [4]

CC/C=C/C(O)C(O)C1=C(C)C(=O)C2(O1)C(=O)NC(OC)(C(=O)c1ccccc1)C2O (centres undefined)
inactive: [1] | [2] | [3] | [4]

N[C@@H](CC(=O)Nc1ccc(Oc2cc(F)c(F)cc2Br)cc1)C(=O)O
inactive: [1] | [2] | [3] | [4]

CCCNCCOc1ccc(NC(=O)c2c[nH]c3c2C(=O)CCC3)cc1F
inactive: [1] | [2] | [3] | [4]

CSC(=O)OCC1=C[C@@H]2OC(=O)C3=CO[C@@H](O[C@@H]4O[C@H](CO)[C@@H](O)[C@H](O)[C@H]4O)[C@H]1[C@@H]32
inactive: [1] | [2] | [3] | [4]

CC1(C)CC2C(O)C3=C(CC(C)(O)C2C1)C(=O)OC3 (centres undefined)
inactive: [1] | [2] | [3] | [4]

COc1cncc(C#Cc2ccccn2)c1
inactive: [1] | [2] | [3] | [4]

CN1CCN(c2nc(-c3ccc(C(=O)NC4(C(=O)NCC#N)CCCCC4)cc3)cs2)CC1
inactive: [1] | [2] | [3] | [4]

O=C(Cc1ccccc1)OC[C@H]1O[C@H](O[C@H]2O[C@H](CO)[C@@H](O)[C@H](O)[C@H]2O)[C@H](O)[C@@H](O)[C@@H]1O
inactive: [1] | [2] | [3] | [4]

Cc1cc(-n2c(=O)[nH]c(=O)n(C)c2=O)ccc1Oc1ccc(SC(F)(F)F)cc1
inactive: [1] | [2] | [3] | [4]

CC(=O)O[C@@H]1CC2C(C)(C)C(=O)C=C[C@]2(C)C2CC[C@]3(C)C(=CC(=O)[C@@H]3c3ccoc3)[C@@]21C (some centres undefined)
inactive: [1] | [2] | [3] | [4]

COc1ccc(C(=O)OC2C3C=COC(OC4OC(CO)C(O)C(O)C4O)C3C3(CO)OC23)cc1OC (centres undefined)
inactive: [1] | [2] | [3] | [4]

CC1(CO)CCCC2(C)C1C(OC(=O)c1ccccc1)CC1C(=O)OCC12O (centres undefined)
inactive: [1] | [2] | [3] | [4]

CC(O)C(O)/C=C/C=C/C(=O)O[C@@H]1C=C(C(=O)O)[C@](O)(CO)[C@@]2(C)CCCC(C)(C)[C@H]12 (some centres undefined)
inactive: [1] | [2] | [3] | [4]

Cc1ccc2nc(NC(=O)CSc3nc4c(c(=O)n3-c3ccc(F)cc3)SCC4)sc2c1
inactive: [1] | [2] | [3] | [4]

CC1(C)CC[C@]2(C(=O)O[C@@H]3O[C@H](CO)[C@@H](O)[C@H](O)[C@H]3O)CC[C@]3(C)C(=CCC4[C@@]5(C)C[C@@H](O)[C@H](O)[C@@](C)(CO)C5[C@H](O)C[C@]43C)C2C1 (some centres undefined)
inactive: [1] | [2] | [3] | [4]

O=C(O)CCc1cccc(O)c1O[C@@H]1O[C@H](CO)[C@@H](O)[C@H](O)[C@H]1O
inactive: [1] | [2] | [3] | [4]

CC(O)C/C=C/C=C/C(=O)OC1C=C2COC(=O)C2(O)C2(C)CCCC(C)(C)C12 (centres undefined)
inactive: [1] | [2] | [3] | [4]

CC(=O)OC[C@@]12C(=O)C[C@@H](C)[C@]3(C[C@@H](c4ccoc4)OC3=O)[C@H]1CC[C@H](OC(C)=O)[C@]21CO1
inactive: [1] | [2] | [3] | [4]

CC1(C(=O)O)CCCC2(C)C3CCC4CC3(CCC12)CC4C(=O)O (centres undefined)
inactive: [1] | [2] | [3] | [4]

C/C=C/C(=O)OC1/C=C/C(O)C(OC(C)=O)CCC(=O)OC1C (centres undefined)
inactive: [1] | [2] | [3] | [4]

CC1CC(=O)C2=C(O1)OC1(C)CCC3C(C)(C)C4OC4C(=O)C3(C)C1C2 (centres undefined)
inactive: [1] | [2] | [3] | [4]

C/C=C(\C)C(=O)OCC1OC(OCC2OC(OC3(CO)OC(CO)C(O)C3O)C(O)C(O)C2O)C(O)C(O)C1O (centres undefined)
inactive: [1] | [2] | [3] | [4]

CC12CC(O)C(O)C=C1c1cc(O)cc(O)c1C(=O)O2 (centres undefined)
inactive: [1] | [2] | [3] | [4]
